Source: the supplement of paper PMC13380429

Experiments:
[1] = system: Vero E6 infected with SARS-CoV-2; experiment: morphology score (similarity to uninfected cells); higher = more like uninfected cells; details: 24 h
[2] = system: Vero E6 infected with SARS-CoV-2; experiment: SARS-CoV-2 infection rate relative to infected DMSO; higher = more infection, active = 60 or less; details: 24 h

| SMILES | morphology score [1] | SARS-CoV-2 infection rate [2] |
| --- | --- | --- |
| CCCCN1[C@@H]2CC[C@H]1C[C@@H](OC(c1ccc(F)cc1)c1ccc(F)cc1)C2 (0.833333 µM) | 0.0455 | 86% (inactive) |
| CCCCCCCCCCCCCCCCOP(=O)([O-])OCC[N+](C)(C)C [miltefosine] (0.833333 µM) | 0.182 | 94.5% (inactive) |
| Nc1cc(C(F)(F)F)c(-c2nc(N3CCOCC3)nc(N3CCOCC3)n2)cn1 (10 µM) | 0.0308 | 114% (inactive) |
| COc1ccc(Cl)cc1C(=O)NCCc1ccc(C(=O)O)cc1 [meglitinide] (10 µM) | 0.13 | 102% (inactive) |
| O=C(O)CCCNC(=O)c1cccnc1 [pikamilone] (10 µM) | 0.0672 | 100% (inactive) |
| C[C@]12CC[C@@H]3c4ccc(O)cc4CC[C@H]3[C@@H]1CCC2=O [estrone] (10 µM) | -0.145 | 108% (inactive) |
| O=C(CSc1nc2c(c(=O)n1-c1ccccc1)SCC2)Nc1ccc(-c2ccccc2)cn1 (10 µM) | 0.109 | 112% (inactive) |
| CN(Cc1cc(Br)cc(Br)c1N)C1CCCCC1 [bromhexine] (10 µM) | -0.0228 | 102% (inactive) |
| C=C[C@@]1(C)CC(=O)[C@]2(O)[C@@]3(C)[C@@H](O)CCC(C)(C)[C@@H]3[C@H](O)[C@H](OC(C)=O)[C@@]2(C)O1 [colforsin] (10 µM) | 0.455 | 83% (inactive) |
| O/N=C/c1cc[n+](COC[n+]2ccc(/C=N/O)cc2)cc1 [obidoxime] (10 µM) | -0.0437 | 108% (inactive) |
| Nc1c(Br)cc(Br)cc1CN[C@H]1CC[C@H](O)CC1 [ambroxol] (10 µM) | -0.155 | 114% (inactive) |
